The values below come from PubChem BioAssay.

Calls of active or inactive are those of the source.

The target of one assay is Albumin (Bos taurus) (UniProt P02769). The experiment in a line: compounds binding labelled BSA control protein – biochemical, small-molecule microarray, Alexa647 label, 635/667 nm fluorescence, artefact control for SMM control protein annotation, profiling panel (AID 1118).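 Further: score merges 667 nm emission intensity and signal-to-noise per printed compound spot.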 The following applies: BSA-A647 binding, fluorescence 635 nm, higher = more signal.
Assay [1] in a line: probe aXIP binding to arrayed compounds – biochemical, NeuroSMM set, 635/667 nm fluorescence, primary screen (AID 1119).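 Further: probe is the protein aXip251-270 applied at 1 µg/mL to compound-printed slides; binding of probe to printed compounds measured as 667 nm fluorescence plus signal to noise.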 The conditions noted are these: small-molecule microarray, higher = more signal, called active from +8 up or from −8 down.
The nature of assay [2]: probe aNOTCH3 binding on compound microarray – biochemical, small-molecule microarray, 635/667 nm fluorescence, primary screen (AID 1120).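 Further: probe is a biotin-tagged antibody raised against NOTCH3 rather than NOTCH3 protein; score merges spot fluorescence near 667 nm with spot signal to noise.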 The following applies: higher = more signal.
Assay [3] in a line: probe aNOTCH2 binding on compound microarray – biochemical, small-molecule microarray, 635/667 nm fluorescence, primary screen (AID 1121).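 Further: score merges feature fluorescence read at 667 nm with its signal to noise.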 The following applies: higher = more signal.
Assay [4] addresses Carbonic anhydrase 2 (Homo sapiens) (UniProt P00918). As to the kind of experiment: compounds binding carbonic anhydrase 2 – biochemical, small-molecule microarray, Alexa647-labelled CAII, profiling panel (AID 1122). The following applies: CAII-A647 binding fluorescence, higher = more signal.
Assay [5] is described as follows: COS7 lysate on small-molecule microarray, probe aHis, 635 nm (AID 1123).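 Further: z-score combines 667nm fluorescence intensity with signal-to-noise per printed compound spot.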 The conditions noted are these: COS7 cell lysate, fluorescence, higher = more signal.
The nature of assay [6]: probe aLAP1 signal on lysate-treated microarray – cell lysate, small-molecule microarray, COS7 lysate, primary screen (AID 1124).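 Further: lysate comes from COS7 cells expressing LAP1 and is applied at 0.3 µg/mL; score merges spot fluorescence near 667 nm with signal-to-noise over triplicate slides.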 The conditions noted are these: probe aLAP1, fluorescence, higher = more signal.
The subject of the next assay is Sam68 (KHDRBS1). The experiment in a line: compounds binding KHDRBS1 protein – biochemical, small-molecule microarray, 635 nm fluorescence, primary screen (AID 1125).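 Further: score merges 667 nm channel intensity with signal to noise over triplicate slides.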 The conditions noted are these: higher = more signal.
For assay [7], the system named is Chordin-like protein 2 (CHRDL2). The experiment in a line: compounds binding chordin-like 2 – biochemical, small-molecule microarray, 635 nm fluorescence, primary screen (AID 1126).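 Further: printed compound slides probed with Chrdl2 protein at 4 µg/mL for 1 h at 4 C; score merges 667 nm emission intensity with signal to noise over three replicate slides.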 The following applies: fluorescence 635 nm, higher = more signal.
Assay [8] has as its target Concanavalin-A (Canavalia ensiformis) (UniProt P02866). The experiment in a line: compounds binding concanavalin A lectin – biochemical, small-molecule microarray, Alexa647 label, 635 nm, artefact control for SMM control protein annotation, primary screen (AID 1127).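 Further: z combines 667 nm emission intensity with signal-to-noise across three replicate slides.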 The following applies: ConA-A647 binding fluorescence, higher = more signal.

Sequence of Concanavalin-A (Canavalia ensiformis) (P02866 whole entry, looked up): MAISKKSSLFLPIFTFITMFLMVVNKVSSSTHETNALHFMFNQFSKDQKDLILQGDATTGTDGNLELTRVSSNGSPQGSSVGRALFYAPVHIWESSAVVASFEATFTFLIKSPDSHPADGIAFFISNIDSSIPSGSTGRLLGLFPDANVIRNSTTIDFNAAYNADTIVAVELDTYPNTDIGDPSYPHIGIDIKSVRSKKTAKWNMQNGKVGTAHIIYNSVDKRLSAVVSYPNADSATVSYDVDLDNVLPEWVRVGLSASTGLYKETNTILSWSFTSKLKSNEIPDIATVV
Sequence of Albumin (Bos taurus) (P02769 whole entry, looked up): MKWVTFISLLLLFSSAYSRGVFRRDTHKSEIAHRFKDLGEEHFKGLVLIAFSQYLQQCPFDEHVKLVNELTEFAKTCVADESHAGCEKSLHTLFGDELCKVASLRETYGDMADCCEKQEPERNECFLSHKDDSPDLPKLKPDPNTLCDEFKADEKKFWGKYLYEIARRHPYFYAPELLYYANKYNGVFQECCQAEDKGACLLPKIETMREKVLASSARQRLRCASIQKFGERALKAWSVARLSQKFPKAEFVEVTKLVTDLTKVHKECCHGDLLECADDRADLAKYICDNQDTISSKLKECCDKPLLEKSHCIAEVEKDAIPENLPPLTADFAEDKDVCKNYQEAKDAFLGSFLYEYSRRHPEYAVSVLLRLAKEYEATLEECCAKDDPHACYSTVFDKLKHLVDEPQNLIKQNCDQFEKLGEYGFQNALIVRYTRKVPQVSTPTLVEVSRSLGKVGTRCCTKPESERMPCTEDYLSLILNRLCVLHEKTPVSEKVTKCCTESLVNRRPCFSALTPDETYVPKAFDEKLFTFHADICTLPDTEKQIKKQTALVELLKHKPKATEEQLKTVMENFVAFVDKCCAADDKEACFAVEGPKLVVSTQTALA

In the case of `COc1ccccc1CN1C(=O)c2ccccc2[C@](Cc2ccccc2I)(C(=O)NCC(F)(F)F)[C@@H]1c1ccc(CO)cc1`, the composite z-score with Albumin (Bos taurus) is 0.832; in assay [2], 0.073; in assay [3], -0.057; in assay [4] it was 0.824; in assay [5], 1.95; in assay [6] it was 0.311. The composite z-score in the assay with Sam68 (KHDRBS1) was 1.29; in assay [7] it was -1.12; in [8] it was 1.15. The composite Z-score in assay [1] was -0.46 (inactive).
For the molecule `COc1ccc(CCNC(=O)[C@@]2(Sc3ccc(C)cc3)CC(=O)N(C3Cc4ccccc4C3)[C@@H]2c2ccc(CO)cc2)cc1`, the composite z-score amounted to 0.575 with Albumin (Bos taurus); 0.0522 in assay [2]; 0.0407 in [3]; 0.274 in assay [4]; 1.23 in [5]; 0.661 in [6]. The composite z-score was found to be 1.3 with Sam68 (KHDRBS1), 1.5 in assay [7] and 1.14 in assay [8]. Also, the composite Z-score in assay [1] is -0.413 (inactive).
For `O=C1OCC=C[C@H]2OC34C=CCN(Cc5ccccc5)C(=O)[C@H]3N(CCCCCCO)C(=O)[C@@H]4[C@@H]12` (stereo not given in full), the composite z-score in the assay with Albumin (Bos taurus) is 0.4; in assay [2] it was -0.302; in assay [3], -0.162; in assay [4], 0.914; in assay [5] it was 0.0976; in assay [6], 1.31. For the same molecule, the composite z-score in the assay with Sam68 (KHDRBS1) is -0.398; in [7], -0.694; in [8], -0.159. Besides, the composite Z-score in assay [1] was 0.604 (inactive).
In the case of `O=C1O[C@@H](c2ccccc2)[C@@H](c2ccccc2)N2[C@@H](c3ccc(O)cc3)[C@]3(C(=O)Nc4ccc(C#CC5=CCCCC5)cc43)[C@@H](C(=O)NC[C@H](O)c3ccccc3)[C@H]12`, the composite z-score with Albumin (Bos taurus) came out at 0.375; in assay [2], 0.274; in assay [3] it was 0.0556; in assay [4], 0.401; in assay [5], 2.1; in assay [6], 0.553. Further, the composite z-score worked out at 1.31 in the assay with Sam68 (KHDRBS1), 1.13 in assay [7] and 1.05 in assay [8]. Also, the composite Z-score in assay [1] is 0.486 (inactive).
`CCCC[C@@H]1C[C@H]1[C@@H](NC(=O)c1ccccc1)c1ccc(C(F)(F)F)cc1`: the composite z-score with Albumin (Bos taurus) is -0.0844; in assay [2] it was 0.0562; in assay [3] it was -0.0698; in [4], 0.009; in assay [5], -0.511; in assay [6], -0.134. In addition, the results for the composite z-score (in the assay on Sam68 (KHDRBS1); in [7]; in assay [8]) were -1.5, -1.15 and -0.917, respectively. The composite Z-score in assay [1] is -0.157 (inactive).
With `COCCCNC(=O)[C@@]1(Cc2ccccc2N=[N+]=[N-])N=C(c2ccc(OCCCO)cc2)O[C@H]1c1ccccc1`, the composite z-score with Albumin (Bos taurus) was determined as 0.533; in assay [2], 0.0749; in assay [3], 0.0202; in [4], 0.35; in assay [5], 1.99; in [6] it was 1.25. Further, the composite z-score in the assay on Sam68 (KHDRBS1) worked out at 1.04; in assay [7], 0.099; in assay [8] it was 0.79. Moreover, the composite Z-score in [1] was 0.93 (inactive).
On to `NC(=O)N1C(=O)C2C(C1=O)C1C=C(CCCO)C2C(c2cccs2)N1Cc1cccc(OC(F)(F)F)c1` (stereo not given), for which the composite z-score in the assay with Albumin (Bos taurus) is 0.729; in assay [2], -0.023; in assay [3], -0.0534; in assay [4] it was 0.583; in assay [5], 0.789; in assay [6], -0.0259. Moreover, the composite z-score with Sam68 (KHDRBS1) was 1.07; in [7] it was -0.0665; in assay [8], 0.434. In addition, the composite Z-score in assay [1] was -0.182 (inactive).
For `COC(=O)Cn1c(C(=O)N(C)C)cc2c1C[C@H]1CN(C(=O)c3ccccc3)[C@@](Cc3ccc(F)cc3)(C(=O)OC)[C@@H]21`, the composite z-score with Albumin (Bos taurus) was found to be 0.944; in [2], 0.541; in [3], 0.267; in assay [4], 0.884; in assay [5], 0.56; in [6], 0.108. In addition, the composite z-score with Sam68 (KHDRBS1) is -0.167; in assay [7] it was 0.0171; in [8], 0.136. In addition, the composite Z-score in assay [1] is -0.155 (inactive).
With `O=C1C[C@@](C(=O)NCCN2CCOCC2)(c2ccc([N+](=O)[O-])cc2)[C@@H](c2ccc(CO)cc2I)N1C1CCCCC1`, the composite z-score with Albumin (Bos taurus) was 0.614; in assay [2], -0.095; in assay [3], -0.14; in assay [4], 0.659; in [5], 1.74; in [6], 1.07. Also, the composite z-score in the assay on Sam68 (KHDRBS1) was determined as 0.761; in assay [7] it was 0.473; in assay [8], 0.416. For the same molecule, in assay [1], the composite Z-score was 0.142 (inactive).
With `CCCCCCc1nc(C2CC2)cc2c1[Si](C(C)C)(C(C)C)O[C@H]2c1ccccc1`, the composite z-score with Albumin (Bos taurus) is -0.948; in [2] it was -0.0647; in [3] it was -0.126; in [4] it was -0.324; in [5], -0.724; in assay [6] it was 0.649. Also, the composite z-score was -0.698 in the assay with Sam68 (KHDRBS1), 0.21 in assay [7] and 0.327 in assay [8]. Besides, in assay [1], the composite Z-score was -0.228 (inactive).
In the case of `C=CCNC(=O)[C@H]1[C@@H]2C(=O)O[C@@H](c3ccccc3)[C@@H](c3ccccc3)N2[C@@H](c2ccc(O)cc2)[C@]12C(=O)Nc1ccc(C#CC3(O)CCCCCC3)cc12`, the composite z-score in the assay with Albumin (Bos taurus) is 0.201; in assay [2] it was 0.0961; in [3], -0.0695; in [4] it was 0.714; in assay [5], 2.11; in assay [6], 0.355. The composite z-score worked out at 1.1 in the assay with Sam68 (KHDRBS1), 0.215 in assay [7] and 0.556 in assay [8]. Also, in assay [1], the composite Z-score was -0.005 (inactive).
Regarding `O=C1C2C=CC(C(O)c3ccccc3)N(Nc3ccccc3F)C2C(=O)N1c1ccccc1` (stereo not given), the composite z-score with Albumin (Bos taurus) is 0.571; in assay [2], -0.0879; in [3] it was -0.126; in assay [4] it was 0.811; in assay [5] it was 0.737; in assay [6], 0.34. In addition, the figures for the composite z-score (in the assay on Sam68 (KHDRBS1); in assay [7]; in [8]) were 0.246, 0.18 and 0.532, respectively. The composite Z-score in [1] is -0.158 (inactive).
For `O=C(NCC(F)(F)F)[C@@H]1c2ccccc2C(=O)N(Cc2ccc(OC(F)(F)F)cc2)[C@H]1c1ccc(CO)cc1`, the composite z-score with Albumin (Bos taurus) is 0.0667; in [2], -0.0647; in assay [3], -0.14; in assay [4], 0.65; in assay [5], 0.96; in assay [6] it was 0.203. In addition, the composite z-score in the assay with Sam68 (KHDRBS1) was 0.761; in [7], -0.374; in assay [8] it was 0.711. Also, the composite Z-score in assay [1] was -0.348 (inactive).
For the molecule `CC(CO)N1C(=O)[C@@H]2[C@H]3C(=O)OCC=C[C@H]3OC23C=CCN(Cc2ccccc2)C(=O)[C@@H]13` (stereo not given in full), the composite z-score was 0.407 with Albumin (Bos taurus); -0.308 in assay [2]; -0.22 in assay [3]; 0.905 in assay [4]; -0.851 in [5]; -0.419 in assay [6]. The results for the composite z-score (in the assay with Sam68 (KHDRBS1); in assay [7]; in assay [8]) were -1.17, -0.42 and -0.325, respectively. Moreover, the composite Z-score in [1] is -0.106 (inactive).
Consider `O=C1N(Cc2ccccc2)Cc2ccccc2[C@@H]2OC(c3ccc(OCCCO)cc3)=N[C@]12CCS(=O)(=O)c1ccccc1`, for which the composite z-score in the assay with Albumin (Bos taurus) was -0.0561; in [2], 0.0876; in [3], 0.0607; in assay [4], 0.484; in assay [5], 2.23; in assay [6] it was 0.0984. The figures for the composite z-score (in the assay on Sam68 (KHDRBS1); in [7]; in assay [8]) were 1.25, 0.068 and 0.888, respectively. Besides, in assay [1], the composite Z-score was 1.52 (inactive).
